Screens from PubChem.
HT1080 IDH1KD tx: HT-1080 IDH1 knockdown cell toxicity (counter line); HT-1080 IDH1 knockdown viability, ATP luminescence, 48 h; Potency, µM (titrated, usually from 46.1 µM), most hits filed as cytotoxic; actives 2% (n = 360,000)
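Using the IDH1-knockdown HT-1080 line run in the same batch and compound series as the NT line, viability after 48 h at 37 °C was determined by CellTiter-Glo luminescence and expressed as % activity.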
TGFb inhibitor: inhibitors of TGF-b signaling | Potency, µM (doses to about 46.1 µM), hits mostly inhibitors | HepG2 CAGA-GFP TGF-b/SMAD3 reporter, GFP fluorescence, 18 h; TGF-beta stimulated, 500 pg/mL final | actives 1.2% (n = 410,000) | AID 588855; note: nearly all actives have a fitted effect of over 65% in size
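GFP signal (ex488/em500-530) from TGF-beta-stimulated HEPG2 CAGA-GFP cells, 500 pg/mL final, 18 h at 37 degrees C in DMEM plus 1% FBS, normalized to unstimulated and DMSO-stimulated controls.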
IL1B secr inh: blocks inflammasome-driven IL-1 beta release. actives 4.7% (n = 360,000). THP-1 LPS/ATP IL-1B secretion, AlphaLISA, 16 h; active compounds read low. activity change, % at 57.5 µM; in the data active = activity change below about -50%; inconclusive = mostly about -30% to -49%
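Secreted IL-1B measured by AlphaLISA bead assay after 16 h compound exposure of THP-1 cells; compounds (final up to 57.5 uM) added 1 h before LPS (250 ng/mL) and ATP (1.25 mM) stimulation; lower signal means less secretion.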
HT1080NT lethal: kills 2HG-producing HT-1080-NT fibrosarcoma cells. HT-1080-NT fibrosarcoma viability, CellTiter-Glo ATP luminescence, 48 h. Potency, µM (titrated, usually from 46.1 µM), usual class: cytotoxic. actives 1.6% (n = 360,000);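 note: NT is the 2HG producing partner of a matched IDH1 knockdown line; nearly all actives have a fitted effect of over 55% in size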
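HT-1080-NT; 750 cells/well; 5% FBS RPMI; 48 h compound, 37 degrees C; CellTiter-Glo luminescence; curve fitting and curve-class assignment.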
HepG2 tox: counter-screen for TGF-b inhibitors: cytotoxicity in HepG2 cells; Potency, µM (highest dose often 46.1 µM), most hits filed as cytotoxic; AID 588856; actives 0.76% (n = 410,000); HepG2 CAGA-GFP viability, ATP luminescence, 18 h
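HepG2 CAGA-GFP cells (1000/well, DMEM with 1% FBS) received compound, then TGF-beta at 500 pg/mL final, and were incubated 18 hours at 37 degrees C. Viability was read by CellTiter-Glo luminescence. Media-only wells were set as complete cell-killing and DMSO as no toxicity.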
Giardia killer: kills Giardia lamblia | AID 540267 | Giardia lamblia trophozoite viability | actives 0.15% (n = 340,000) | activity change, % at 7.66 µM, hits read low; in the data active = activity change below about -80%; inconclusive = between about -30% and that limit;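 note: parasites exposed to compound for two days anaerobically before the ATP read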
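Media and compound were dispensed first, then trophozoites at 100 cells/well; plates sat 48 hrs at 37 deg C without oxygen before ATP luminescence reagent was added and read after 15-30 min at room temperature.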
A number is an active result; - = inactive; ? = inconclusive; . = no result given; ! = not confirmed by another sample; [ ] = dose if it differs, or a comment. Most compounds without a hit are left out; they make up all but 6.5% or so of the library. Unless noted, calls come from the whole dose curve; as a rule, active = well fitted curve in the direction sought with a large enough effect; inconclusive = small, poorly fitted or top-dose-only effect, or another doubt; inactive = no such curve, though single readings can be large; an effect the other way counts as inactive or inconclusive.

SMILES	HT1080 IDH1KD tx	TGFb inhibitor	IL1B secr inh	HT1080NT lethal	HepG2 tox	Giardia killer
CC(C)c1cc(C(C)C)c(S(=O)(=O)N2c3ccccc3[C@@]3(Br)C[C@H]4C(=O)N[C@@H](Cc5ccccc5)C(=O)N4[C@@H]23)c(C(C)C)c1	-	8.9µM	-	-	-	?
COc1ccc(-n2c(=O)c3c4c(sc3n(Cc3ccccc3Cl)c2=O)CCC4)c(OC)c1	.	-	.	.	-	.
O=C1NC(c2cccc3ccccc23)Nc2ccc(Cl)cc21 (stereo unspecified)	0.517µM	3.98µM	-	0.581µM	-	-
Cc1ccc(SCc2cn3c(C)csc3n2)cc1	?	-	-	35.5µM	-	-
O=C(NCc1ccccc1)c1nc(S(=O)(=O)Cc2ccc(F)cc2)ncc1Cl	.	?	.	.	-	.
COc1ccc(C(=O)C2CCCN(C(=O)/C=C/c3ccccn3)C2)c(C)c1 (stereo unspecified)	-	-	-	-	-	-
Cc1cc2nc(/C(C#N)=C/c3ccncc3)[nH]c2cc1C	23µM	-	-	?	-	-
CCN(C)C1CN(Cc2cn(Cc3cccc(C(F)(F)F)c3)nn2)S(=O)(=O)C1 (stereo unspecified)	-	.	-	-	.	.
Cn1c(=O)c2[nH]c(=S)n(Cc3ccccc3)c2n(C)c1=O	-	-	-	-	-	-
c1ccc2c3c([nH]c2c1)C(C1CCCCC1)N(Cc1ncc[nH]1)CC3 (stereo unspecified)	-	?	-87.5	-	-	-
O=C(c1noc2c1CCCC2)N1CCN(c2ccccc2)CC1	-	-	-	-	-	-
O=C1Nc2ccc([N+](=O)[O-])cc2OC1CCN1CCN(Cc2ccccc2)CC1 (stereo unspecified)	-	-	-	?	-	-
Fc1cccc(/C=N/NC(=S)Nc2ccccc2Cl)c1	?	?	-	?	-	-
CC(C)(C)NC(=O)C(c1ccc(C(F)(F)F)cc1)n1c(=O)c(-c2cc3ccccc3[nH]2)nc2ccccc21 (stereo unspecified)	21µM	.	-	?	.	.
COC(=O)c1ccc(CN(c2ccc(C(=O)O)c(O)c2)S(=O)(=O)c2ccc(Cl)c([N+](=O)[O-])c2)cc1	-	?	-86	-	-	-
COc1ccc(/C(C)=N/NC(=O)c2nc(C)cc(C)n2)cc1	-	-	-	-	-	-
COc1ccc(C2CC(c3ccccc3)n3nc(NC(=O)c4cccs4)nc3N2)cc1 (stereo unspecified)	-	-	-72.2	-	-	-
Cc1ccccc1CNC(=O)c1ccc2nc([C@@H]3O[C@H](CO)[C@H](O)[C@H](O)[C@H]3O)[nH]c2c1	-	-	-	-	-	.
O=C(Nc1ccc(Br)cc1)c1ccc(F)c(S(=O)(=O)N2CCc3ccccc32)c1	.	11µM	.	.	-	.
COc1ccc([C@H]2CC(=O)C=C(c3cccc(C(C)C)c3)C2)cc1OC	-	?	-50.6	-	-	-
CCOC(=O)c1c(C)[nH]c(/C(C)=N/O)c1C	-	-	-	-	-	-
CN(C)CCNC(=O)c1cccc(-c2cnc3c(NC=O)cc(-c4ccc(F)cc4)cn23)c1	23µM	?	-	?	11µM	.
CCOCc1cc(CN2CCN(c3cccc(C(F)(F)F)c3)CC2)c(O)c2ncccc12	.	2.82µM	.	.	-	.
O=C1[C@H](Cc2ccccc2)NCCCC[C@H](c2ccc(Cl)cc2)N1Cc1ccccc1	?	?	-	?	-	-
O=C1c2c(O)ccc(O)c2C(=O)c2c(NCCNCCO)ccc(NCCNCCO)c21	23µM	1.6µM	-102	1.5µM	-	-
SMILES	HT1080 IDH1KD tx	TGFb inhibitor	IL1B secr inh	HT1080NT lethal	HepG2 tox	Giardia killer
Cc1ccccc1OCc1nc(C#N)c(N2CCCC2)o1	-	-	-58.4	-	-	-
CC(C)(C)c1cc(Cl)ccc1OCCn1ccnc1	?	-	-53	-	-	-
Cc1cc(C(F)(F)F)c(C#N)c(SCC(=O)Nc2nc3ccccc3s2)n1	18µM	-	-	?	-	-
C=CCn1c(SCC(=O)NCC(=O)OCC)nnc1-c1ccccn1	-	-	-	-	-	-
COc1ccccc1N1CCN(CC(O)COc2cccc3ccccc23)CC1 (stereo unspecified)	15µM!	-	?	?	-	-
COc1ccc2nc3c(cc2c1)c(NC(=O)c1cccs1)nn3CC(C)C	13µM	?	-51	?	-	-
CN1CCN(C(=O)c2ccc3c(Cl)c4c(nc3c2)CCCC4)CC1	-	-	-	-	-	-
Cc1cccc(C)c1NC(=O)CNC(=O)c1cnccn1	-	-	-	-	-	-
COc1ccc2sc(NCc3ccccc3)nc2c1	-	-	-	-	-	-
COc1ccc2oc(C(=O)OC(C)C(=O)N3C(C)CCCC3C)c(C)c2c1 (stereo unspecified)	-	-	-	-	-	-
N=c1oc2ccccc2cc1C(=O)Nc1ccccc1	-	-	-	-	-	-
CCCCCCCCCCCCCCCCCCNc1ccn(C2OC(COP(=O)(O)OCC3OC(n4cc(F)c(=O)[nH]c4=O)CC3O)C(O)C2O)c(=O)n1 (stereo unspecified)	10µM	?	-68	?	-	-
Cc1ccc(-c2nnc(N3CCCCC3)c3ccccc23)cc1	-	-	-56	-	-	-
CSc1sc(C(=O)NCC2CC2)cc1S(=O)(=O)C(C)C	-	-	-	-	-	-
CCOC(=O)C1CCN(C(=O)c2cccc(S(=O)(=O)Nc3ccc(C)cc3C)c2)CC1	-	-	-	-	-	-
COc1ccc(C2=NS(=O)(=O)N(C)C(C(=O)Nc3ccc(C(C)=O)cc3)=C2)cc1OC	-	?	-96.7	-	-	-
c1ccc(OCCOc2ncnc3sccc23)cc1	-	-	-	-	-	-
N=c1ccn(CC(=O)c2ccc(-c3ccccc3)cc2)cc1	16µM	?	-69	?	-	-
CCOc1cc(-c2noc(N)c2C#N)cc(OCC)c1OCC	-	-	-	-	-	-
COc1ccc(S(=O)(=O)N(C(=O)c2ccco2)c2cc3sc(=O)oc3c3ccccc23)cc1	?	?	-100	?	-	-
CCOC(=O)C1=C(C)N=c2s/c(=C\c3ccncc3)c(=O)n2C1c1ccc2c(c1)OCO2 (stereo unspecified)	-[9.24 µM]	-	-67.0	?	-	-
CCc1ccccc1NC(=O)CN(C)C(=O)Cn1ncc(Cl)c(Cl)c1=O	?	-	-108	?	-	-
CC(=O)Nc1cccc(C(=O)OC(C(=O)c2ccc(C)cc2)c2ccccc2)c1 (stereo unspecified)	?	-	-	-	-	-
Cc1ccc(-c2cc(-c3ccccc3)c(C#N)c(Br)n2)cc1	-	?	-	-	-	-
CCC1C(c2ccccc2)N(C)C(c2ccccc2)CC1(O)c1ccccc1 (stereo unspecified)	16µM	?	?	?	13µM	-
